Bioassay records as filed in PubChem BioAssay.
BAZ2B inh – qHTS Assay for Inhibitors of BAZ2B. Bromodomain adjacent to zinc finger domain protein 2B (Homo sapiens), Q9UIF8. 4.4% of 360,000 active. AlphaScreen BAZ2B-H3K14Ac peptide displacement. Potency, µM (doses to about 114 µM), for inactives: at the highest dose activity change, negative = inhibition, actives largely listed as inhibitors; also: % is scaled to controls: 0 for no effect and ±100 for the full control effect; nearly all actives have a fitted effect of over 60% in size
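Inhibition is scored as reduced AlphaScreen emission. The BAZ2B/b-H3(5-23)K14Ac complex (50 nM each) in PBS pH 7.4, 0.01% Tween-20 meets compound (up to 110 uM) for 30 min at RT before bead addition.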
JMJD2A Tudor – qHTS Assay for Inhibitors of JMJD2A-Tudor Domain | Lysine-specific demethylase 4A (Homo sapiens), O75164 | AlphaScreen JMJD2A-Tudor / H3K4me3 peptide binding | Potency, µM (series often up to 114 µM), for the others: at the top dose activity change, negative = inhibition, actives largely listed as inhibitors | 4.4% of 390,000 active | AID 504339, 2011; also: % is scaled to controls: 0 for no effect and ±100 for the full control effect; nearly all actives have a fitted effect of over 50% in size
G9a inh – qHTS Assay for Inhibitors of Histone Lysine Methyltransferase G9a. Histone-lysine N-methyltransferase EHMT2 (Homo sapiens), Q96KQ7. G9a H3K9 monomethylation, AlphaScreen, 2 h. Potency, µM (top dose mostly 102 µM), without a hit: at the highest dose activity, negative = inhibition, most hits filed as inhibitors. 8.8% of 350,000 active. AID 504332, 2011; also: % is scaled to controls: 0 for no effect and ±100 for the full control effect; nearly all actives have a fitted effect of over 75% in size
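Step 1: enzyme (final 20 nM) with compound, 15 min RT. Step 2: substrate peptide 500 nM and SAM 20 uM, 2 h RT. Step 3: anti-H3K9me1 antibody and AlphaScreen beads, 10 min, then plate read.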
Sfp inh – qHTS Assay for Inhibitors of Bacillus subtilis Sfp phosphopantetheinyl transferase (PPTase); Potency, µM, without a hit: largest response in the series, negative = inhibition, actives largely listed as inhibitors; Biochemical Sfp PPTase activity, qHTS; 4'-phosphopantetheinyl transferase ffp (Bacillus subtilis), Q9F4F7; 3.5% of 310,000 active;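 also: the enzyme is Sfp with the accession as filed and its product quenches rhodamine fluorescence; 0% = enzyme reaction without inhibitor and -100% = no enzyme wells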
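Step 1, compound plus 15 nM Sfp-PPTase, 15 min, room temperature. Step 2, add rhodamine-CoA (5 uM) and BHQ-2-YbbR (12.5 uM). Step 3, read 525/598 nm fluorescence at 0 and 30 min.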
HP1b binding inh – HTS for Inhibitors of HP1-beta Chromodomain Interactions with Methylated Histone Tails; Chromobox protein homolog 1 (Homo sapiens), P83916; AlphaScreen HP1-beta / biotin-H3K9me3 peptide binding; Potency, µM (top dose mostly 114 µM), for the others: top-dose activity change, negative = inhibition, usual class: inhibitors; 0.56% of 390,000 active; also: nearly all actives have a fitted effect of over 70% in size
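Compound inhibition of the preformed complex between 50 nM HP1-beta and 50 nM biotinylated H3K9me3 peptide was read by AlphaScreen. Buffer was PBS pH 7.4 with 0.01% Tween-20. Incubations ran 30 min at room temperature, with 10 ug/mL donor/acceptor beads.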
L3MBTL1 inh – qHTS Assay for the Inhibitors of L3MBTL1 | 0.66% of 230,000 active | Potency, µM (highest dose often 57.1 µM), without a hit: at the top dose activity, negative = inhibition, most hits filed as inhibitors | AlphaScreen L3MBTL1–H3K9me1 peptide binding | Lethal(3)malignant brain tumor-like protein 1 (Homo sapiens), Q9Y468; also: % is scaled to controls: 0 for no effect and ±100 for the full control effect; nearly all actives have a fitted effect of over 60% in size
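L3MBTL1 50 nM + b-AHA-H3(1-15)K9me1 75 nM, 30 min RT; compound added, 30 min RT; streptavidin donor/Ni-chelate acceptor beads 10 ug/mL each final, 30 min RT dark; AlphaScreen read.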
* = called active by the depositor; ? = inconclusive; · = not tested or not shown; [ ] = dose if it differs, or a comment. Hits are enriched below; roughly 12% of the tested compounds scored in any of these assays. Calls follow the shape of the dose curve; as a rule, active = well fitted curve in the direction sought with a large enough effect; inconclusive = small, poorly fitted or top-dose-only effect, or another doubt; inactive = no such curve, though single readings can be large; an effect the other way counts as inactive or inconclusive. Potency is read from the fitted curve at half-maximal effect.

SMILES	BAZ2B inh	JMJD2A Tudor	G9a inh	Sfp inh	HP1b binding inh	L3MBTL1 inh
CC(NS(=O)(=O)c1ccc2ccccc2c1)c1ccccn1 (centres undefined)	·	50µM*	·	·	28%	-7%
COc1ccc(C(=O)N=c2nc(-c3ccccc3)n(-c3ccccc3)s2)cc1	·	-18%[57.1 µM]	·	·	11%[57 µM]	·
COc1ccc(-c2[nH]ncc2-c2ccc3c(c2)OCCO3)c(O)c1	?	?	-4%[59 µM]	9%	2%	·
COc1ccc(/C=C2\COc3ccccc3C2=O)c(OC)c1	-12%	1%	16%	-2%	22%	·
S=C(NCc1ccco1)N1CCN(C/C=C/c2ccccc2)CC1	?	?	·	79µM*	-18%	-7%
Cc1cc2cc(CNC(=O)c3ccc(C)c([N+](=O)[O-])c3)ccc2[nH]1	?	?	56µM*	9%	-12%	-6%
CC1CN(C(=O)Nc2ccc(C(=O)NCCc3ccccc3)cc2)c2ccccc2S1 (centres undefined)	-13%	-4%	?	·	14%	·
O=C(Nc1ccc(S(=O)(=O)N2CCCCCC2)cc1)c1cc(=O)c2ccccc2o1	-2%	-11%	0%[59 µM]	·	8%	·
Cc1ccc(N2CC(C(=O)Nc3ccc(N(C)C)cc3)CC2=O)cc1C (centres undefined)	?	56µM*	-30%[12.7 µM]	?	-6%	·
COc1ccc(N2CC(NC(=O)Nc3ccccc3)CC2=O)cc1 (centres undefined)	10%	-8%	42%	9%	26%	·
COc1cccc(N=Nc2ccc(O)c3ncccc23)c1	7.9µM*	18µM*	10µM*	12%	?	·
COc1ccc(Nc2nnc(-c3ccc(C)c(S(=O)(=O)N4CCOCC4)c3)c3ccccc23)cc1	-3%	-27%	-14%[59 µM]	·	35%	·
CCc1ccccc1NC(=O)c1cc(S(=O)(=O)N2CCCc3ccccc32)ccc1F	13%	-5%	20%[59 µM]	·	38%	·
O=C(CSc1nc(-c2ccccc2)no1)N1CCN(c2ccccc2F)CC1	9%	20µM*	5%[59 µM]	·	35%	·
CCOC(=O)c1c(C)oc2nc(C)nc(N3CCN(c4cccc(C)c4C)CC3)c12	-26%[57.1 µM]	-7%	?	·	23%	·
Cc1ccc(S(=O)(=O)N(C)C)cc1NC(=O)c1cc(-c2ccco2)nc2ccccc12	?	?	40µM*	-6%	7%	·
CCOc1cc(C2NC(=O)c3c(sc4c3CCN(C)C4)N2)ccc1OC(=O)c1ccccc1Cl (centres undefined)	31%	-8%	4%[59 µM]	·	-3%	·
CCOc1ccc(NC(=O)CSC2=Nc3ccccc3C3=NC(CC(=O)NCc4ccccc4OC)C(=O)N23)cc1 (centres undefined)	17%	-34%	-1%[59 µM]	·	46%	·
COc1cccc(NC(=O)C2CCN(c3ccc(Sc4ccc(C)cc4)nn3)CC2)c1	-3%	-13%	-33%[59 µM]	·	22%	·
Cc1ccc(C)c(-n2sc3ccc(F)cc3c2=O)c1	18µM*	14µM*	-1%[0.501 µM]	·	-25%	-3%
CC(C)Cc1nn2c(=O)cc(COC(=O)c3ccc(NC(=O)CCc4ccccc4)cc3)nc2s1	-1%	-31%	?	·	0%	·
CN1CC[C@H](c2c(O)cc(O)c3c(=O)cc(-c4ccccc4Cl)oc23)[C@@H](O)C1	·	-34%	·	·	-2%	·
COc1ccc(-c2cc(C3CCN(Cc4ccc([N+](=O)[O-])cc4)CC3)[nH]n2)cc1	?	45µM*	45µM*	-10%	?	3%
COc1ccc(CNc2ncnc3cc(Cl)ccc23)cc1	14%	-4%	·	10%	40%	5%
COc1ccc(Cc2nnc(Cl)c3ccccc23)cc1OC	-35%	-10%	50µM*	8%	10%	·
SMILES	BAZ2B inh	JMJD2A Tudor	G9a inh	Sfp inh	HP1b binding inh	L3MBTL1 inh
CCCc1cc(=O)[nH]c(Nc2ccc(C)c(O)c2)n1	-8%	-10%	?	·	32%	·
S=c1[nH]nc(-c2ccc(Cl)cc2Cl)n1Cc1ccccc1	-6%	13µM*	?	?	?	-7%
COc1cccc(CNCc2ccccn2)c1OC	?	56µM*	6%	-11%	23%	?
CN1[C@H](Cc2ccccc2)C=C[C@]1(C)C(=O)NCC1CC1	·	·	·	-5%	·	·
CC(=O)C1=C(C)NC(SCc2cccc([N+](=O)[O-])c2)=C(C#N)C1c1ccco1 (centres undefined)	40µM*	?	·	-55%	-13%	-24%
O=C(O)c1occc1CSc1ccccc1	0%	-20%	?	9%	-26%	·
CCCS(=O)(=O)NCc1cn2cccc(C)c2n1	-2%	-12%	?	3%	26%	-4%
CCN(CC)C(=O)CC(c1ccc2c(c1)OCO2)c1c(OC)cc(OC)c2ccc(=O)oc12 (centres undefined)	-35%	-34%	-3%[59 µM]	-3%	4%	·
Cc1ccc(N2C(=O)C3C4C=CC(CNC(=S)N5CCN(c6ccccn6)CC5)(O4)C3C2=O)cc1 (centres undefined)	-1%	?	2.2µM*	28µM*	?	·
C/C=C/Cn1c(N(C)Cc2ccccc2)nc2c1c(=O)[nH]c(=O)n2C	-28%	-18%	50µM*	-5%	20%	?
NCCN1CCN(S(=O)(=O)c2ccc([N+](=O)[O-])cc2)C=C1c1ccc(Cl)cc1	56µM*	?	2%[0.501 µM]	·	-12%	-7%
C/C(CCN1CCc2nc(-c3ccccc3)c(-c3ccccc3)cc2C1)=N\OC[C@@H](C)[C@H](OCc1ccccc1)C(C)C	-22%	-27%	45µM*	0%	13%	-3%
Fc1cc2[nH]c(=S)[nH]c2cc1Cl	-2%	-11%	6.3µM*	8%	8%	-2%
